Compound activity from PubChem BioAssay.
PAX8 reporter – inhibitors of PAX8-driven TPO luciferase reporter, primary screen, RMG-I cells, single concentration; SteadyGlo, 24 h; inhibition, % at 12.6 µM; hit rate 1.2% among 360,000; AID 652154, 2013;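 active = mean replicate inhibition at least 60% with every replicate also reaching 60%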;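 also: luciferase light reporting Pax8 driven TPO promoter activity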
INS-1E GSIS act – GLuc luminescence reporter in INS-1E cells, primary screen for activators of glucose-dependent secretion of insulin | INS-1E GLuc reporter insulin secretion, 2-3 h | activation, % at 16.6 µM | hit rate 0.61% among 370,000 | AID 743287, 2014;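 active = lowest replicate activation of at least 40%, so every replicate reaches that level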
PGC1a acetyl inh – inhibitors of PGC1a acetylation signal, primary screen, cell-based, U2OS, AlphaScreen, inhibitor mode; inhibition, % at 15.6 µM; AlphaScreen anti-acetyl-lysine; with virally co-expressed GCN5 acetyltransferase; AID 651687, 2012; hit rate 0.17% among 350,000;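 active = every replicate shows inhibition of at least 40%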
F508del corr – F508del CFTR correction, initial screen, CFBE line, single point; activity (quench increase), % at 7.58 µM; CFBE cells, YFP halide quenching; stimulated with forskolin plus potentiator P3; % fluorescence drop versus neutral controls; hit rate 0.36% among 350,000; AID 720511, 2013;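 active = mean added fluorescence quench of at least 8% versus neutral control, with both replicates also reaching 8%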;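 also: cells transiently co-express mutant CFTR-F508del with the halide-sensitive YFP; corrector assay measuring rescue of mutant channel to the surface after 24 h compound exposure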
Env fusion inh – inhibitors of HIV-1 Env-driven cell-cell fusion, primary screen, HeLa-JRFL effector, CEM21 target cells, luciferase; inhibition, % at 12.3 µM; hit rate 1.1% among 360,000; AID 651610, 2012;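 active = mean replicate inhibition score of at least 50 and every replicate individually at or above 50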
EWS-Fli block – EWS/Fli-driven NR0B1 reporter inhibitors, primary screen, A673 cells, NR0B1 luciferase, luminescence, MLPCN library; viability-normalised; inhibition, % at 12.6 µM; hit rate 0.67% among 350,000; AID 651661, 2012;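 active = mean inhibition of at least 50% after viability correction, with every replicate also passing that limit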;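 also: firefly luciferase signal divided by Alamar Blue viability fluorescence both relative to DMSO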
Of the large screens only hits and unclear results are named; the others gave an inactive call; [ ] = remark or other dose. The list is not random: actives were taken first. Their share in the collection is about 2.7%.

O=C(Nc1ccccc1)Nc1ncc([N+](=O)[O-])s1	PAX8 reporter 85
CCOC(=O)C1=C(CSc2nc3ccccc3s2)NC(=O)NC1c1cc(C)ccc1C (stereo not given)	none (no result: PAX8 reporter, INS-1E GSIS act, F508del corr, Env fusion inh, EWS-Fli block)
Cc1c(C(=O)OCC(C)C)[nH]c2c1C(=O)CC(c1cccs1)C2 (stereo not given)	none (no result: INS-1E GSIS act, F508del corr, EWS-Fli block)
CC1CCc2c(sc3nc(C(C)(C)C)nc(N4CCN(C(=O)CCl)CC4)c23)C1 (stereo not given)	EWS-Fli block 69 (no result: INS-1E GSIS act)
O=C(c1sccc1-c1ccccc1)N1CCN(S(=O)(=O)c2ccccc2F)CC1	Env fusion inh 66 (no result: PGC1a acetyl inh)
C[C@@H]1CN([C@@H](C)CO)S(=O)(=O)c2ccc(C3=CCCCC3)cc2O[C@H]1CN(C)Cc1ccccc1	none (no result: PAX8 reporter)
O=C(C[C@H]1CC[C@@H](NC(=O)NC2CCCCC2)[C@@H](CO)O1)NCc1ccc(Cl)cc1	none
CC1CN(S(=O)(=O)c2cccc(C(=O)Nc3cc(Cl)ccc3N3CCOCC3)c2)CC(C)O1 (stereo not given)	F508del corr 20 (no result: Env fusion inh)
CCCC#Cc1cnc2c(c1)C(=O)N([C@H](C)CO)C[C@H](C)[C@H](CN(C)C(=O)Nc1ccc(OC)cc1)O2	none (no result: PAX8 reporter)
Cc1cccc(C)c1NC(=O)N1CCN(c2nc3ccccc3s2)CC1	Env fusion inh 72 (no result: PAX8 reporter, INS-1E GSIS act, F508del corr, EWS-Fli block)
Cc1noc(C)c1S(=O)(=O)Nc1ccc2c(c1)C(=O)N([C@@H](C)CO)C[C@H](C)[C@H](CN(C)Cc1ccccc1)OCCCC[C@@H](C)O2	none
C[C@H](CO)N1C[C@H](C)[C@H](CN(C)Cc2ccc(Oc3ccccc3)cc2)Oc2ccc(NS(=O)(=O)c3ccccc3)cc2C1=O	none
C[C@@H]1CCCCO[C@H](CN(C)C(=O)c2ccccc2)[C@@H](C)CN([C@@H](C)CO)C(=O)c2cc(NC(=O)Nc3cccc4ccccc34)ccc2O1	none (no result: PAX8 reporter)
C[C@@H]1CN([C@H](C)CO)C(=O)Cc2cc(NC(=O)C3CC3)ccc2O[C@@H]1CN(C)CC1CCCCC1	none (no result: PAX8 reporter)
O=C(NC(=O)c1ccccc1)Nc1ccccn1	PAX8 reporter 85, Env fusion inh 68 (no result: PGC1a acetyl inh, EWS-Fli block)
C[C@@H]1CCCCO[C@@H](CN(C)Cc2ccc(C(=O)O)cc2)[C@H](C)CN([C@H](C)CO)C(=O)c2cc(NC(=O)Nc3ccc(C(F)(F)F)cc3)ccc2O1	none
CC(=O)N1[C@H](CO)[C@@H]2c3ccccc3N(C(=O)c3ccc(F)cc3)C[C@@H]21	none (no result: Env fusion inh)
COCC(=O)Nc1ccc2c(c1)OC[C@@H](C)N(C(=O)C1CCCC1)C[C@@H](C)[C@@H](OC)CN(C)C2=O	none
O=S(=O)(c1ccccc1)N1CCCCN2[C@H](CO)[C@H](c3ccc(-c4ccccc4F)cc3)[C@H]2C1	PAX8 reporter 114.0 (no result: Env fusion inh)
C[C@@H]1CCCCO[C@@H](CN(C)C(=O)C2CCCCC2)[C@H](C)CN([C@@H](C)CO)C(=O)c2cc(NS(C)(=O)=O)ccc2O1	none
Cc1ccc(-c2ccc([C@H]3[C@@H](CO)N4CCCCN(C(=O)c5ccc(F)cc5)C[C@H]34)cc2)cc1	PAX8 reporter 73 (no result: Env fusion inh)
Cc1cc2ncn(-c3ncccc3[N+](=O)[O-])c2cc1C	EWS-Fli block 58 (no result: PGC1a acetyl inh)
CN1[C@H](C(=O)N2CCc3ccccc3C2)[C@@H](CO)[C@@H]2Cn3c(ccc(-c4ccccc4)c3=O)[C@@H]21	PAX8 reporter 68 (no result: PGC1a acetyl inh, F508del corr)
C[C@@H]1CCCCO[C@H](CN(C)Cc2ccc3c(c2)OCO3)[C@H](C)CN([C@H](C)CO)C(=O)c2cc(NC(=O)Nc3ccc(F)cc3)ccc2O1	PAX8 reporter 66.3
Cc1ccc(Nc2nc(N)c([N+](=O)[O-])c(N3CCOCC3)n2)cc1	INS-1E GSIS act 55.9 (no result: PGC1a acetyl inh, F508del corr, EWS-Fli block)
C[C@@H]1CCCCO[C@@H](CN(C)C)[C@H](C)CN([C@H](C)CO)C(=O)c2cc(NC(=O)Nc3cccc4ccccc34)ccc2O1	none
Cn1c(SCc2ccc(Cl)cc2Cl)nc(C(F)(F)F)cc1=O	INS-1E GSIS act 64.7 (no result: PAX8 reporter, F508del corr, EWS-Fli block)
COc1ccc(Cc2c(-c3ccco3)nc3c(C)cc(Br)cn23)c(C)c1	Env fusion inh 73.3 (no result: INS-1E GSIS act)
Nc1ncn([C@H]2C[C@H](O)[C@@H](CO)O2)c(=O)n1	PAX8 reporter 107, Env fusion inh 69 (no result: INS-1E GSIS act)
CC(C)Sc1nc(SCC(=O)O)c2c3c(sc2n1)COC(C)(C)C3	INS-1E GSIS act 55.1
COc1ccc(NC(=O)c2ccc(OCC3CCCO3)cc2)cc1OC (stereo not given)	F508del corr 8.8 (no result: Env fusion inh)
CCOc1cc(C(=O)OCC(=O)Nc2cc(C)on2)ccc1OCC(C)C	none (no result: PGC1a acetyl inh)
COc1ccccc1N1CCN(C(=O)CSc2nnc3n2C(C)(C)Cc2ccccc2-3)CC1	Env fusion inh 73.5 (no result: PAX8 reporter, F508del corr, EWS-Fli block)
O=C(Cc1ccncc1)N1CC[C@@H]2[C@H]1c1cc(-c3cccc(F)c3)ccc1N[C@@H]2CO	none (no result: Env fusion inh)
COC(=O)c1ccc(C(=O)NC2CCCc3c2cnn3-c2cc(F)cc(F)c2)nc1 (stereo not given)	F508del corr 9.6, EWS-Fli block 53 (no result: PGC1a acetyl inh)
CCOc1ccc(C(=O)NCc2ccccc2)cc1Br	PAX8 reporter 79 (no result: INS-1E GSIS act, Env fusion inh)
C[C@H](CO)N1C[C@H](C)[C@@H](CN(C)Cc2ccccn2)Oc2ncc(C#Cc3cccc(F)c3)cc2C1=O	none (no result: PAX8 reporter)
O=C(NC1CCCCC1)C(c1ccc(F)cc1)N(Cc1ccco1)C(=O)c1csnn1 (stereo not given)	Env fusion inh 63
Cc1sc2ncnc(N3CCC(C(=O)Nc4cc(Cl)ccc4Cl)CC3)c2c1C	none (no result: PGC1a acetyl inh)
Cc1cc2c(cc1C)CSC(c1ccc3ccccc3c1O)SC2	none (no result: INS-1E GSIS act, PGC1a acetyl inh, F508del corr, EWS-Fli block)
C[C@@H]1CN([C@@H](C)CO)C(=O)Cc2cc(NS(=O)(=O)c3cn(C)cn3)ccc2O[C@@H]1CN(C)S(C)(=O)=O	none
Cc1ccc(NC(=O)C2CCC(CNc3c(N4CCC(C)CC4)c(=O)c3=O)CC2)cc1F (stereo not given)	Env fusion inh 59
COc1ccc(S(=O)(=O)N(C)C[C@H]2Oc3cc(C#CC4CCCC4)ccc3S(=O)(=O)N([C@@H](C)CO)C[C@H]2C)cc1	none
C[C@H]1CN([C@@H](C)CO)C(=O)c2cccc(NC(=O)c3ccncc3)c2O[C@@H]1CN(C)C(=O)Nc1cccc2ccccc12	Env fusion inh 66.2[16.7 µM]
